About 83,000 compounds went through this panel and 20% of them were active in at least one assay; those are over-represented in the sample as a whole.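 Method: cells in 96-well plates; compound added at one concentration; 48 h incubation; percent growth measured; values under 10 scored active.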 Unmarked numbers belong to inactive results. Calls of active or inactive are those of the source.
Experiments:
Assay in all cases: NCI-60 one-dose screen, 48 h (100 = growth as untreated, 0 = no growth, -100 = all killed)
Settings in all cases: 10 µM unless noted
[1] = test system: HCT-15 colon
[2] = test system: HT29 colon
[3] = test system: SNB-75 CNS
[4] = test system: SNB-19 CNS
[5] = test system: U251 CNS
[6] = test system: PC-3 prostate
[7] = test system: SK-MEL-5 melanoma
[8] = test system: UACC-62 melanoma
[9] = test system: LOX IMVI melanoma
[10] = test system: SK-MEL-28 melanoma

Compound	growth [1]	growth [2]	growth [3]	growth [4]	growth [5]	growth [6]	growth [7]	growth [8]	growth [9]	growth [10]
NS(=O)(=O)c1ccc(NC(=O)/C(=C\c2ccc(Cl)cc2Cl)NC(=O)c2ccccc2)cc1	110%	103%	81.4%	95.6%	97.1%	89.4%	90.2%	74.9%	96.2%	110%
COc1ccc(Nc2ncccc2/C=C/C(=O)c2cc(OC)c(OC)c(OC)c2)cc1	-57.2% (active)	-66.8% (active)	21.4%	33.4%	-95.8% (active)	-15.1% (active)	-25.8% (active)	-24% (active)	-63.6% (active)	-77% (active)
O=C(NNC(=O)c1nc2cc(F)ccc2n2cccc12)c1cnccn1	24.3%	31.2%	77.1%	33%	20.3%	43.7%	42.7%	19.6%	26.7%	36.4%
N#Cc1ccc(O)c(C2=NCC(Cc3ccccc3)O2)c1 (stereo not given)	21.2%	72.6%	70.6%	55.6%	23.8%	35.3%	35.5%	42%	32.6%	80.2%
N#C/C(=C\c1ccc(-c2cccc(C(F)(F)F)c2)o1)c1ccccc1	62.5%	86.3%	85%	99.1%	100%	90.4%	92.6%	71.4%	86.5%	98.4%
O=C(Cc1ccc(NC(=O)c2cccc(Cl)c2)cc1)NCc1ccccc1	27.1%	8.25% (active)	29.7%	47.5%	33.3%	48.8%	7.53% (active)	37.2%	39.6%	58.9%
Cc1cn(-c2cc(NC(=O)c3cncc(C#Cc4c(N)ncc5ccc(F)cc45)c3)cc(C(F)(F)F)c2)cn1	49.9%	8.94% (active)	76.8%	91.9%	80.4%	71.7%	27.4%	33.8%	23%	42.4%
Nc1c(C(=O)Nc2cccc(Cl)c2)sc2nc3c(cc12)CCCC3	78.8%	68.2%	101%	92.2%	89.3%	80.2%	88.2%	70.2%	93%	91.1%
CN(C)c1ccc(-c2nc(-c3ccccc3)c(-c3ccccc3)[nH]2)cc1	77.5%	58.9%	106%	106%	103%	76.9%	100%	97.7%	88.7%	103%
COc1ccc(C(=O)c2cc3c(N)c(C(=O)Nc4ccccc4)sc3nc2C)cc1	18.7%	14.9%	28.2%	25.2%	17.8%	24.3%	17.2%	30.5%	53.6%	59.8%
c1ccc2c(c1)CCCc1nnc3nc4ccccc4n3c1-2	40.2%	31.4%	45.4%	56.5%	38.5%	37.1%	56.5%	57.7%	33.7%	83.7%
CN(C)S(=O)(=O)Oc1ccc(-c2sc3cc(OS(=O)(=O)N(C)C)ccc3c2C(=O)c2ccc(OCCN3CCCCC3)cc2)cc1	34.2%	8.75% (active)	61.5%	58.2%	18.6%	53.6%	67.5%	47.3%	32.7%	57.2%
O=C1/C=C/[C@@H](O)[C@@H]2C[C@@H](O)C[C@H]2/C=C/CCC[C@@H](O)CCO1	107%	91.6%	41.2%	104%	92.3%	90.6%	22.9%	110%	94.7%	28.7%
CCN1C(=O)N(CC)C2C1NC(=S)N2/N=C/c1ccc(OC)cc1 (stereo not given)	33.2%	8.46% (active)	15.1%	52.8%	40.3%	55.9%	43.3%	38.5%	49.2%	71%
COc1ccc(/C=C/C(=O)c2cc(OC)c(OC)c(OC)c2)cc1OCC(=O)Nc1nc2ccc(OC(F)(F)F)cc2s1	11.7%	20.1%	-33.1% (active)	12.9%	-45.9% (active)	33.4%	2.06% (active)	60%	-22.9% (active)	36.4%
O=C1Nc2ccccc2/C1=C/c1cccn1C(=O)c1ccc(Cl)s1	17.8%	80.5%	63.6%	28.4%	22.3%	33%	69.8%	94.9%	79.2%	113%
CC1=C(CCC(C)NCc2ccc(OCCCN3CCCCC3)cc2)C(C)(C)CCC1 (stereo not given)	-67.2% (active)	-81.9% (active)	-59.7% (active)	-45.7% (active)	-85.6% (active)	-56.1% (active)	-94.6% (active)	-77% (active)	-88.7% (active)	-83.4% (active)
CC[N+]1(CC)CC[N+]2(CCCC(C)CC2)CC1 (stereo not given)	104%	99.7%	115%	102%	111%	96.6%	104%	100%	105%	104%
NC1=Nc2cc(OCCCCN3Cc4ccccc4C3)c(OCC3CC3)cc2C12CCCC2	3.13% (active)	2.03% (active)	71.5%	76.9%	24.2%	44.1%	-91.5% (active)	50.5%	-80.7% (active)	-81.4% (active)
COc1ccc2c(c1)c(-c1nc(-c3c[nH]c4ncccc34)cs1)cn2CCO	32%	54.5%	31.7%	82.4%	53.2%	49%	58.4%	58.4%	42.8%	78.5%
Cc1n[nH]c2ccc(Br)cc2c1=O	100%	98.3%	102%	109%	100%	90.9%	97.4%	112%	101%	113%
O=C(/C=C/c1ccccc1)c1ccc(Nc2nc(Nc3ccc(F)cc3)nc(Nc3ccc(Cl)cc3)n2)cc1	86.7%	83.5%	95%	101%	78.9%	74.5%	79%	100%	85.1%	90.9%
C=C(C)[C@@H]1CC[C@]2(C(=O)N3CCN(C)CC3)CC[C@]3(C)[C@H](CC[C@@H]4[C@@]5(C)CC[C@H](OC(=O)c6ccccc6C(=O)O)C(C)(C)[C@@H]5CC[C@]43C)[C@@H]12	103%	109%	85.1%	95.4%	105%	91%	99.5%	101%	99.1%	105%
O=C(Nc1ccc(Cl)cc1)Oc1c(Cl)c(Cl)c(Cl)c(Cl)c1Cl	94.5%	96.1%	83.3%	98.1%	98%	89.4%	95.3%	81.3%	86.1%	105%
Cc1ccc(C(=O)c2ccc(CC(=O)NN3C(=O)c4ccccc4C3=O)n2C)cc1	103%	106%	62.9%	96.4%	95.8%	98.9%	99.8%	94.2%	94.1%	103%
O=C(CCCCCCN1CC(=O)N2[C@H](c3ccc(Cl)cc3)c3[nH]c4ccccc4c3C[C@@H]2C1=O)NO	109%	67.5%	30.2%	69.6%	53%	48.2%	43.8%	21%	27.1%	45.3%

— PubChem BioAssay (NCI)
